Source: PubChem BioAssay (NCI)
This is part of a sample that, as a whole, favours compounds with a hit. Of some 83,000 tested, about 20% had one in any assay.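 Note: values are percent growth. 100 is the growth of untreated cells, values between 100 and 0 indicate rising inhibition; between -100 and 0 indicates cell death.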 Active and inactive are the calls of the source. Rule for the calls: active = growth percent below 10; inactive = the rest.

Assays:
Assay in all cases: NCI-60 one-dose screen, 48 h (100 = growth as untreated, 0 = no growth, -100 = all killed)
SR leukemia = details: 10 µM unless noted
RPMI-8226 leukemia = details: 10 µM unless noted
OVCAR-8 ovarian = details: 10 µM unless noted
OVCAR-5 ovarian = details: 10 µM unless noted
OVCAR-4 ovarian = details: 10 µM unless noted
SK-OV-3 ovarian = details: 10 µM unless noted
IGROV1 ovarian = details: 10 µM unless noted
OVCAR-3 ovarian = details: 10 µM unless noted
HS 578T breast = details: 10 µM
NCI/ADR-RES ovarian = details: 10 µM unless noted
T-47D breast = details: 10 µM unless noted
MDA-MB-435 melanoma = details: 10 µM unless noted
SW-620 colon = details: 10 µM unless noted
MCF7 breast = details: 10 µM unless noted
HCT-116 colon = details: 10 µM unless noted
HCC-2998 colon = details: 10 µM
KM12 colon = details: 10 µM unless noted
BT-549 breast = details: 10 µM unless noted

Measured: growth

CC(=O)C1CC(C)CCC1C(C)C (stereo not given)
inactive: SR leukemia 78.9% | RPMI-8226 leukemia 56.3% | OVCAR-8 ovarian 109% | OVCAR-5 ovarian 105% | OVCAR-4 ovarian 61.4% | SK-OV-3 ovarian 108% | IGROV1 ovarian 99.2% | OVCAR-3 ovarian 94.7% | HS 578T breast 106% | NCI/ADR-RES ovarian 86.4% | T-47D breast 71.9% | MDA-MB-435 melanoma 121% | SW-620 colon 106% | MCF7 breast 85.3% | HCT-116 colon 61.6% | HCC-2998 colon 104% | KM12 colon 98%

COc1cc(OC)c(/C=C/S(=O)(=O)Cc2ccc(OC)c(NCC(=O)O)c2)c(OC)c1
active: NCI/ADR-RES ovarian 9.1% | BT-549 breast 6.04% | MDA-MB-435 melanoma -30.5% | HCT-116 colon 6.42%
inactive: SR leukemia 10.7% | RPMI-8226 leukemia 25.6% | OVCAR-8 ovarian 15.4% | OVCAR-5 ovarian 49.1% | OVCAR-4 ovarian 60.1% | SK-OV-3 ovarian 15.8% | IGROV1 ovarian 22.6% | OVCAR-3 ovarian 35.9% | T-47D breast 52.7% | SW-620 colon 24.5% | MCF7 breast 13.1%

COc1ccc(C2OC(c3cc(-c4cc5ccccc5o4)nn3-c3ccccc3)=NN2C(C)=O)cc1 (stereo not given)
inactive: SR leukemia 93.1% | RPMI-8226 leukemia 101% | OVCAR-8 ovarian 99.5% | OVCAR-5 ovarian 94% | OVCAR-4 ovarian 96.3% | SK-OV-3 ovarian 103% | IGROV1 ovarian 89.4% | OVCAR-3 ovarian 95.3% | NCI/ADR-RES ovarian 92.2% | T-47D breast 86.5% | BT-549 breast 97.2% | MDA-MB-435 melanoma 108% | SW-620 colon 107% | MCF7 breast 100% | HCT-116 colon 88.6%

CC(C)[C@@H](C)/C=C/[C@@H](C)[C@H]1CCC2=C3C=CC4=CC(=O)CC[C@]4(C)[C@H]3CC[C@@]21C
inactive: SR leukemia 70.8% | RPMI-8226 leukemia 66% | OVCAR-8 ovarian 91.1% | OVCAR-5 ovarian 105% | OVCAR-4 ovarian 101% | SK-OV-3 ovarian 105% | IGROV1 ovarian 110% | OVCAR-3 ovarian 116% | HS 578T breast 108% | T-47D breast 91.3% | BT-549 breast 102% | MDA-MB-435 melanoma 103% | SW-620 colon 109% | MCF7 breast 93.6% | HCT-116 colon 93% | HCC-2998 colon 112% | KM12 colon 104%

O=C1CCC(=O)CC1
inactive: SR leukemia 97.4% | RPMI-8226 leukemia 110% | OVCAR-8 ovarian 101% | OVCAR-5 ovarian 92.3% | OVCAR-4 ovarian 113% | SK-OV-3 ovarian 112% | IGROV1 ovarian 96.3% | OVCAR-3 ovarian 117% | HS 578T breast 103% | NCI/ADR-RES ovarian 104% | T-47D breast 102% | MDA-MB-435 melanoma 102% | SW-620 colon 103% | MCF7 breast 101% | HCT-116 colon 109% | HCC-2998 colon 99.9% | KM12 colon 106%

Cc1ccc2oc(=O)cc(-c3cc(-c4cc5ccccc5oc4=O)nc(N)c3C#N)c2c1
inactive: SR leukemia 74.3% | RPMI-8226 leukemia 72.9% | OVCAR-8 ovarian 61.1% | OVCAR-5 ovarian 101% | SK-OV-3 ovarian 78.8% | IGROV1 ovarian 81.6% | OVCAR-3 ovarian 77.1% | HS 578T breast 70.7% | T-47D breast 59.7% | BT-549 breast 57.2% | MDA-MB-435 melanoma 65.7% | SW-620 colon 83.5% | MCF7 breast 78.1% | HCT-116 colon 51.4% | HCC-2998 colon 93%
active: OVCAR-4 ovarian 8.25%

CCN(CC)c1cc2oc3cc(N)cc(=N)c-3nc2cc1C
active: OVCAR-8 ovarian 2.1% | OVCAR-4 ovarian -6.55% | NCI/ADR-RES ovarian 1.37% | MDA-MB-435 melanoma -64.8% | MCF7 breast 1.63% | HCT-116 colon -12.2%
inactive: SR leukemia 30.4% | RPMI-8226 leukemia 43.4% | OVCAR-5 ovarian 32.3% | SK-OV-3 ovarian 103% | IGROV1 ovarian 50.9% | OVCAR-3 ovarian 24.7% | HS 578T breast 37.4% | T-47D breast 39% | SW-620 colon 24.1% | HCC-2998 colon 100% | KM12 colon 40.2%

Cc1ccc(N)cc1CN1C(=O)c2ccccc2C1=O
inactive: SR leukemia 87.4% | RPMI-8226 leukemia 99.3% | OVCAR-8 ovarian 101% | OVCAR-5 ovarian 104% | OVCAR-4 ovarian 110% | SK-OV-3 ovarian 94.2% | IGROV1 ovarian 105% | OVCAR-3 ovarian 117% | HS 578T breast 106% | NCI/ADR-RES ovarian 107% | T-47D breast 110% | MDA-MB-435 melanoma 106% | SW-620 colon 108% | MCF7 breast 108% | HCT-116 colon 93.4% | HCC-2998 colon 104% | KM12 colon 111%

Cc1cc(C(O)CN(C)C)cc2c1ccc1cc(C(C)C)ccc12 (stereo not given)
inactive: OVCAR-5 ovarian 49.5% | SK-OV-3 ovarian 83.7% | OVCAR-3 ovarian 64.7% | NCI/ADR-RES ovarian 59.8%
active: SR leukemia -19.6% | RPMI-8226 leukemia -22.6% | OVCAR-8 ovarian -46.5% | OVCAR-4 ovarian -2.02% | IGROV1 ovarian -64.4% | HS 578T breast -0.73% | T-47D breast -33% | MDA-MB-435 melanoma -80.8% | SW-620 colon -89.8% | MCF7 breast -99.8% | HCT-116 colon -100%

O=C(Nc1cccc([N+](=O)[O-])c1)c1ccc(Cl)c(Cl)c1
inactive: SR leukemia 80.7% | RPMI-8226 leukemia 79.1% | OVCAR-8 ovarian 43.5% | OVCAR-5 ovarian 94.2% | OVCAR-4 ovarian 16.7% | SK-OV-3 ovarian 53.3% | IGROV1 ovarian 47% | OVCAR-3 ovarian 53.8% | HS 578T breast 70% | NCI/ADR-RES ovarian 79% | T-47D breast 54.8% | MDA-MB-435 melanoma 92% | SW-620 colon 96.2% | MCF7 breast 49% | HCT-116 colon 56.8% | HCC-2998 colon 120% | KM12 colon 93.8%

O=[N+]([O-])c1cc(Br)cc2c1[nH]c1ccc(Br)cc12
active: OVCAR-4 ovarian -26.5%
inactive: SR leukemia 77.2% | RPMI-8226 leukemia 78.2% | OVCAR-8 ovarian 57.7% | OVCAR-5 ovarian 80.4% | SK-OV-3 ovarian 34.5% | IGROV1 ovarian 36.6% | OVCAR-3 ovarian 43.3% | HS 578T breast 65.4% | T-47D breast 42.9% | MDA-MB-435 melanoma 86.4% | SW-620 colon 67% | MCF7 breast 45.8% | HCT-116 colon 36.6% | HCC-2998 colon 94.3% | KM12 colon 71.4%

O=S1(=O)OC(c2cc(Cl)c(O)c(Br)c2)(c2cc(Cl)c(O)c(Br)c2)c2ccccc21
inactive: SR leukemia 92.4% | RPMI-8226 leukemia 102% | OVCAR-8 ovarian 89.8% | OVCAR-5 ovarian 100% | OVCAR-4 ovarian 101% | SK-OV-3 ovarian 109% | IGROV1 ovarian 95.6% | OVCAR-3 ovarian 115% | HS 578T breast 94.1% | NCI/ADR-RES ovarian 102% | T-47D breast 114% | MDA-MB-435 melanoma 124% | SW-620 colon 99.6% | MCF7 breast 104% | HCT-116 colon 96.7% | HCC-2998 colon 103% | KM12 colon 106%

Ic1ccccc1-c1ccccc1
inactive: SR leukemia 102% | RPMI-8226 leukemia 103% | OVCAR-8 ovarian 110% | OVCAR-5 ovarian 114% | OVCAR-4 ovarian 109% | SK-OV-3 ovarian 111% | IGROV1 ovarian 117% | OVCAR-3 ovarian 111% | HS 578T breast 102% | T-47D breast 107% | MDA-MB-435 melanoma 121% | SW-620 colon 102% | MCF7 breast 103% | HCT-116 colon 111% | KM12 colon 109%

O=S1(=O)OC(c2ccc(O)c(Cl)c2)(c2ccc(O)c(Cl)c2)c2ccccc21
inactive: SR leukemia 112% | RPMI-8226 leukemia 104% | OVCAR-8 ovarian 87.5% | OVCAR-5 ovarian 96.5% | OVCAR-4 ovarian 99.8% | SK-OV-3 ovarian 101% | IGROV1 ovarian 91.2% | OVCAR-3 ovarian 116% | HS 578T breast 97% | NCI/ADR-RES ovarian 105% | T-47D breast 97.2% | MDA-MB-435 melanoma 113% | SW-620 colon 100% | MCF7 breast 104% | HCT-116 colon 99.8% | HCC-2998 colon 103% | KM12 colon 103%

Brc1ccc([I+]c2ccc(Br)cc2)cc1
inactive: OVCAR-8 ovarian 11.6% | OVCAR-5 ovarian 61% | OVCAR-4 ovarian 22.3% | SK-OV-3 ovarian 43.6% | IGROV1 ovarian 26.2% | OVCAR-3 ovarian 61.6% | HS 578T breast 69.7% | NCI/ADR-RES ovarian 98.9% | T-47D breast 16.4% | MDA-MB-435 melanoma 19.5% | SW-620 colon 17.8% | HCC-2998 colon 25%
active: SR leukemia 3.44% | RPMI-8226 leukemia 7.72% | MCF7 breast 7.26% | HCT-116 colon 8.91% | KM12 colon 3.55%

CCCCCC(=O)OCc1ccc(Cl)c(Cl)c1
inactive: SR leukemia 97.5% | RPMI-8226 leukemia 104% | OVCAR-8 ovarian 103% | OVCAR-5 ovarian 108% | OVCAR-4 ovarian 105% | SK-OV-3 ovarian 107% | IGROV1 ovarian 106% | OVCAR-3 ovarian 106% | HS 578T breast 103% | T-47D breast 105% | BT-549 breast 109% | MDA-MB-435 melanoma 109% | SW-620 colon 109% | MCF7 breast 93.9% | HCT-116 colon 101% | HCC-2998 colon 94.8%

CCNCCNc1cc(-c2ccc(Cl)c(Cl)c2)c(C#N)c2nc3ccccc3n12
active: SR leukemia -30.9% | RPMI-8226 leukemia -39.2% | OVCAR-8 ovarian -66% | OVCAR-5 ovarian -76% | OVCAR-4 ovarian -78.4% | SK-OV-3 ovarian -94.1% | IGROV1 ovarian -70.7% | OVCAR-3 ovarian -94% | HS 578T breast -45.7% | T-47D breast -60.8% | BT-549 breast -70.5% | MDA-MB-435 melanoma -95% | SW-620 colon -67.3% | MCF7 breast -72% | HCT-116 colon -87.3% | HCC-2998 colon -87.1% | KM12 colon -86.6%

CCCCCc1ccc(C)cc1OC(=O)CCl
inactive: SR leukemia 109% | RPMI-8226 leukemia 98.5% | OVCAR-8 ovarian 89.1% | OVCAR-5 ovarian 101% | OVCAR-4 ovarian 109% | SK-OV-3 ovarian 107% | IGROV1 ovarian 103% | OVCAR-3 ovarian 122% | HS 578T breast 116% | NCI/ADR-RES ovarian 111% | T-47D breast 102% | MDA-MB-435 melanoma 117% | SW-620 colon 103% | MCF7 breast 98% | HCT-116 colon 109% | HCC-2998 colon 109% | KM12 colon 106%
